AmpC detergent: qHTS Inhibitors of AmpC Beta-Lactamase (assay with detergent); AmpC hydrolysis of nitrocefin, absorbance 480 nm, 0.01% Triton; Potency, µM (titrated, usually from 114 µM), inactives show at the highest dose activity change, negative = inhibition, most hits filed as inhibitors; 0.041% of 370,000 active;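 note: 0% = no-compound wells and -100% = no-enzyme wells; nearly all actives have a fitted effect of over 25% in size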
Target sequence (P00811 whole entry, looked up): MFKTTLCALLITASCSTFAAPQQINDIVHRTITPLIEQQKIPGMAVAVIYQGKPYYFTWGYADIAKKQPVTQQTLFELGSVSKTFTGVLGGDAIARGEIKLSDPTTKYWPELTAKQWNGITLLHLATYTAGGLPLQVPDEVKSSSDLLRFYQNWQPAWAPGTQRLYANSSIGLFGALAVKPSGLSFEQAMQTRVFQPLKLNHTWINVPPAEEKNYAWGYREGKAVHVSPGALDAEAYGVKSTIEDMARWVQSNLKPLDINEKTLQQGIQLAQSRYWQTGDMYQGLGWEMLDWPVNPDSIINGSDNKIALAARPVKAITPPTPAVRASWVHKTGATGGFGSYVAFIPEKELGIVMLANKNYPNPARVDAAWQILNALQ
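20 mM phosphate pH 7.0 + 0.01% (detergent screen) or 0.0001% Triton X-100; 5.3 nM AmpC reagent; cpd preinc 15 min RT; nitrocefin (800 uM stock) to start; A480 q20 s × 4 min; Activity was normalised to no-enzyme and no-compound control wells.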
HCV inh: qHTS Assay for Inhibitors of Hepatitis C Virus (HCV). 3.4% of 340,000 active. Potency, µM (highest dose often 41.8 µM), without a hit: at the top dose activity change, negative = inhibition, actives largely listed as inhibitors. Huh7.5.1 HCVcc-Cre infection, luciferase reporter, 44 h
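Cells seeded at 1,000/well and cultured 4 h, then compounds added followed by HCVcc-Cre virus (~0.5 moi). After 44 h further culture, luciferase substrate was added, plates held 15 min at room temperature, and luminescence read for 15 sec.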
Pf growth 48h: Primary qHTS for delayed death inhibitors of the malarial parasite plastid, 48 hour incubation; P. falciparum luciferase growth in erythrocytes, 48 h; Potency, µM (titrated, usually from 28.7 µM), without a hit: top-dose activity change, negative = inhibition, usual class: inhibitors; 5.9% of 310,000 active; AID 504832, 2011
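Read-out is firefly luciferase luminescence from an integrated reporter in P. falciparum, so falling signal marks reduced parasite growth. Infected erythrocytes were at 2% hematocrit and 0.1% parasitemia (final) in Albumax-supplemented RPMI 1640.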
Pf growth 96h: Primary qHTS for delayed death inhibitors of the malarial parasite plastid, 96 hour incubation; Potency, µM (titrated, usually from 28.7 µM), for the others: at the highest dose activity change, negative = inhibition, usual class: inhibitors; AID 504834, 2011; P. falciparum luciferase reporter growth, 96 h; 6.9% of 320,000 active
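Luminescence readout: decreased luciferase signal marks inhibited growth of reporter-expressing P. falciparum in infected red cells (2% hematocrit, 0.05% parasitemia final), exposed to compound two generations (96 h, 37 C, 5% CO2).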
AMA1-RON2 inh: qHTS for Inhibitors of AMA1-RON; Towards Development of Antimalarial Drug Lead: Primary Screen | Plasmodium falciparum AMA1 (3D7) - RON2 peptide interaction | AlphaScreen AMA1-biotinylated RON2 peptide binding | Potency, µM (highest dose often 58.2 µM), inactives show at the highest dose activity change, negative = inhibition, actives largely listed as inhibitors | 0.2% of 360,000 active | AID 720542, 2013;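 note: 0% = vehicle wells and -100% = peptide control; nearly all actives have a fitted effect of over 45% in size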
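AMA1 (3D7) with his tag at 25 nM final met compounds first, then biotinylated RON2 peptide at 25 nM; detection used donor plus acceptor beads, 10 µg/mL apiece, read by AlphaScreen after 30 min at room temperature.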
AmpC no deterg: qHTS Inhibitors of AmpC Beta-Lactamase (assay without detergent); P00811; AmpC nitrocefin hydrolysis, absorbance 480 nm, 0.0001% Triton; Potency, µM (top dose mostly 57.1 µM), for the others: top-dose activity change, negative = inhibition, most hits filed as inhibitors; 0.52% of 330,000 active; AID 485341, 2010;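 note: plate controls were no compound for no effect and no enzyme for full effect; nearly all actives have a fitted effect of over 20% in size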
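AmpC (5.3 nM in the dispensed reagent) in 20 mM phosphate pH 7.0 with 0.01% (detergent screen) or 0.0001% Triton X-100 was preincubated with compounds for 15 min at room temperature. Nitrocefin was then added from an 800 uM solution, and hydrolysis was followed at 480 nm.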
Starred values were filed as active, the others as inactive; [ ] = remark or other dose. A selection: hits, their analogues and other compounds. The true share with any hit is near 11%. Calls come from the whole dose curve; as a rule, active = well fitted curve in the direction sought with a large enough effect; inconclusive = small, poorly fitted or top-dose-only effect, or another doubt; inactive = no such curve, though single readings can be large; an effect the other way counts as inactive or inconclusive. Unless noted, % is set by controls: 0 for no effect and ±100 for the full control effect; potency is the fitted concentration of half-maximal effect.

Results for CCc1c(C)nc2nncn2c1Nc1ccc(Cl)cc1 ?
AmpC detergent: 16%

How did CCCOc1ccc(N2C(=O)CC(N(Cc3ccc(OC)cc3)C(=S)Nc3ccccc3)C2=O)cc1 (centres undefined) do in these assays?
AmpC detergent: 10%; HCV inh: 14%; Pf growth 48h: inconclusive; Pf growth 96h: inconclusive; AMA1-RON2 inh: inconclusive; AmpC no deterg: -23%

What do the screens show for `COc1ccc(C(C)=O)cc1CC(C(=O)c1ccc(C)c(C)c1)N(C)C` (centres undefined)?
AmpC detergent: -13%; HCV inh: -7%; Pf growth 48h: -29%; Pf growth 96h: -13%; AMA1-RON2 inh: -1%; AmpC no deterg: -6%

Results for COCCN(C(=S)Nc1ccc(OC)cc1)C1CCN(C(C)C)CC1 ?
AmpC detergent: -7%; HCV inh: -3%; Pf growth 48h: -4%; Pf growth 96h: 12µM*; AMA1-RON2 inh: -4%[11.6 µM]; AmpC no deterg: -17%

Results for CCOc1ccc(S(=O)(=O)Nc2cccc(-c3ccc(N4CCCC4)nn3)c2)cc1 ?
AmpC detergent: -7%

What do the screens show for `O=C(Cc1cccc(NC(=O)C2CCN(C(=O)C3CCCCC3)CC2)c1)Nc1cccc(C(=O)N2CCCCC2)c1`?
HCV inh: 37%[8.37 µM]; AMA1-RON2 inh: 3%

How did Cc1ccc2[nH]c(=O)c(CN(CCCO)S(=O)(=O)c3cccc4nsnc34)cc2c1 do in these assays?
AmpC detergent: inconclusive; HCV inh: 5%; Pf growth 48h: -18%; Pf growth 96h: 64%; AMA1-RON2 inh: -10%; AmpC no deterg: 41%

Results for COc1cc2cc(CN(Cc3cccs3)C(=S)Nc3ccccc3)c(=O)[nH]c2cc1OC ?
AmpC detergent: inconclusive; HCV inh: inconclusive; Pf growth 48h: 12µM*; Pf growth 96h: -1%; AMA1-RON2 inh: 7%[11.6 µM]; AmpC no deterg: -29%

What do the screens show for `CCC(=O)NC(c1cccs1)c1cc([N+](=O)[O-])c2cccnc2c1O` (centres undefined)?
AmpC detergent: -14%; HCV inh: inconclusive; Pf growth 48h: inconclusive; Pf growth 96h: 23%; AMA1-RON2 inh: inconclusive; AmpC no deterg: -30%

How did Cc1nnc(SCCn2c(N3CCC(Cc4ccccc4)CC3)nc3c2c(=O)[nH]c(=O)n3C)s1 do in these assays?
AmpC detergent: -10%; HCV inh: inconclusive; Pf growth 48h: inconclusive; Pf growth 96h: 9.3µM*; AMA1-RON2 inh: -19%; AmpC no deterg: 6%

What do the screens show for `CC(=O)Oc1ccc(OC(C)=O)c(SCCCCCN2CCOCC2)c1`?
AmpC detergent: -1%; HCV inh: 11µM*; Pf growth 48h: 5.2µM*; Pf growth 96h: 7.4µM*; AMA1-RON2 inh: -1%; AmpC no deterg: 5%

Results for CC(C)n1c(SCc2ccc(Cl)cc2)nc2c1c(=O)[nH]c(=O)n2C ?
AmpC detergent: -9%; HCV inh: -8%; Pf growth 96h: 12µM*; AMA1-RON2 inh: 4%; AmpC no deterg: -15%

What do the screens show for `CCc1nnc(NC(=O)c2ccc(Br)o2)s1`?
AmpC detergent: inconclusive; HCV inh: 16%; Pf growth 48h: 21%; Pf growth 96h: 5.9µM*; AMA1-RON2 inh: 10%; AmpC no deterg: -1%

Results for CCN(CC)c1cc(C)c2cc(NC(=O)c3ccc(Br)o3)ccc2n1 ?
AmpC detergent: -10%; HCV inh: inconclusive; Pf growth 48h: 12µM*; Pf growth 96h: 63%; AMA1-RON2 inh: -23%; AmpC no deterg: 83%

Results for CC(=O)N[C@@H](C)c1nc2ccccc2n1CCCN1CCN(c2nc(-c3ccc(C)cc3)cs2)CC1 ?
AmpC detergent: 3%; HCV inh: 3.5µM*; Pf growth 48h: inconclusive; Pf growth 96h: inconclusive; AMA1-RON2 inh: -1%; AmpC no deterg: 251%

What do the screens show for `O=C(CN(c1ccc(Cl)cc1)S(=O)(=O)c1ccc(Cl)c([N+](=O)[O-])c1)NCCc1ccccc1`?
AmpC detergent: -1%; HCV inh: 11µM*; Pf growth 48h: inconclusive; Pf growth 96h: inconclusive; AMA1-RON2 inh: 11%; AmpC no deterg: -34%

What do the screens show for `Cc1cccc(OCCSc2ncnc3nc[nH]c23)c1`?
AmpC detergent: -5%; HCV inh: inconclusive; Pf growth 48h: 23%; Pf growth 96h: 120%; AMA1-RON2 inh: 16%; AmpC no deterg: -8%

Results for COCCCn1c(=N)c(C(=O)NCC2CCCO2)cc2c(=O)n3cc(C)ccc3nc21 (centres undefined) ?
AmpC detergent: 9%

How did Cc1cccc(Cc2nnc(CCC(=O)N(C)CCc3ccccc3)o2)c1 do in these assays?
AmpC detergent: 2%; HCV inh: 17%; Pf growth 48h: -28%; Pf growth 96h: 12µM*; AMA1-RON2 inh: 3%; AmpC no deterg: 133%

How did COc1ccc(CC(=O)Nc2cc(S(=O)(=O)N3CCOCC3)ccc2N2CCCC2)cc1OC do in these assays?
HCV inh: 8%; AMA1-RON2 inh: 5%; AmpC no deterg: 18%

What do the screens show for `CCOc1ccccc1-c1nnc(SCC(=O)NC2(C#N)CCCC2)o1`?
AmpC detergent: -3%; HCV inh: -28%; Pf growth 48h: inconclusive; Pf growth 96h: 9.3µM*; AMA1-RON2 inh: 1%; AmpC no deterg: -17%

What do the screens show for `Cn1nc(-c2ccc(OCC(=O)Nc3ccc(Cl)cc3)cc2)c2ccccc2c1=O`?
AmpC detergent: 6%

What do the screens show for `Cc1ccc(-n2nc(C(=O)N3CCN(c4ccc(F)cc4)CC3)c(=O)n(C)c2=O)cc1`?
AmpC detergent: 25%

What do the screens show for `Oc1ccc(/C=C/c2ccnc3ccccc23)cc1`?
AmpC detergent: -9%; HCV inh: 8.9µM*; Pf growth 48h: inconclusive; Pf growth 96h: -103%; AMA1-RON2 inh: -4%; AmpC no deterg: -23%

Screens: PubChem BioAssay, National Center for Advancing Translational Sciences (NCATS)
